# Measurements published in the supplement of paper PMC11417369.
# ± gives the standard deviation of the averaged measurements. Whole data set: some 25,000 sequences, median “ln(normalized median fluorescence intensity)” near 8.9, cut for the highest 2% near 10. The sample holds the highest values, similar sequences and a random draw of the others, so the mix is not that of the screen.
# Test system: PfAP2-LT AP2 domain (GST-tagged)
# Test: gcPBM binding intensity (ln(normalized median fluorescence intensity)); higher = stronger DNA binding
# Method in brief: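 For binding intensity, the highest Masliner-normalised natural-log median intensity across replicate spots of either probe orientation was taken. Protein bound to the array was stained with Alexa488 anti-GST antibody and scanned at 488 nm. The protein, GST-tagged P. falciparum DNA-binding domains from E. coli at about 25 μg on average, had been applied for 1 h to an Agilent 4 × 180k array of primer-extended double-stranded 36-bp intergenic genomic probes and negative controls.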
row,Sequence,gcPBM binding intensity (ln)
1,TTTTTTTTCAAAAATACAAAAAAAAAAGAAAAAAAC [CACACA_negctrl_site625],8.5 ± 0.4
2,TTTATACATACATTCGTGCACATACGTATAACATAT,9.07 ± 0.37
3,AAAATATGTAGCTACACACACATAAACAAAATAACA [CACACA_site1007],9.41 ± 0.3
4,AAGTAAAATAAGTATACACACATAAATATGTAAATA [CACACA_site6467],9.29 ± 0.4
5,AAACATAAGAAACACACACACATATATATATATATA [CACACA_site3642],10.32 ± 0.064
6,TTATGAATACTTCAAGTGCATTTATTTTATATGACA,8.63 ± 0.48
7,TATACATACACATACACACATACACCCATACACATA [CACACA_site1746],9.69 ± 0.33
8,TGGTAATACCCATACACACACACATACCCATATATA [CACACA_site5509],9.76 ± 0.33
9,AAAAAAAACAGACACACACACACATATACATACATA [CACACA_site2665],10.3 ± 0.17
10,ATTATAATTATTTTGTTGCACTATTTTTGTAGGCCA [GTGCAC_site9734],8.8 ± 0.49
11,TATATATATAAACACACACACACATATATATATATT [CACACA_site8814],9.84 ± 0.014
12,TTGCCATTAATTTATACACACACATTTTAATTTTTT [CACACA_site8150],9.16 ± 0.39
13,TATAATGATGATGATAGTACGTATGAGTAAGAAAAA [XGTACX_site31],8.99 ± 0.54
14,TTAATATTATGTTAAAGTACTTTATATATATATAAT [XGTACX_site2646],8.57 ± 0.3
15,TATTTATTTATAAACACACAAATATTTTTATTTATA [CACACA_site6889],8.49 ± 0.32
16,ACATTCTATATATACACACATACATAATAAAGAAAG [CACACA_site2771],9.05 ± 0.4
17,ATTTTTTTTGTTTATTCTTATGTGGTTATTAAATTA [CACACA_negctrl_site1000],8.72 ± 0.52
18,ATGTACCTATTTCATACACACACACCCACAAACAAA [CACACA_site8232],9.66 ± 0.16
19,TTGTAAGAAAAACACACACACACATATATATATATA [CACACA_site795],10.1 ± 0.014
20,ATTATATTAATATATATATATATATATATAATAATA [CACACA_negctrl_site437],8.69 ± 0.3
21,TCCTGTTGAGAATGGCGTACATATAAATATTATATA [XGTACX_site1841],8.55 ± 0.42
22,CAATCAACAAAACATACACACACATATATATATATA [CACACA_site8979],10 ± 0.33
23,CACAGACACGGACACACACACACACCGATATATATA [CACACA_site4353],9.88 ± 0.24
24,TTAGAAACATTGAAAGCATGCAATATTACTTTATAC [TGCATGCA_site522],8.82 ± 0.28

row,Sequence,gcPBM binding intensity (ln)
1,AAAAAAATGAAACACACACACACATATATATATATA [CACACA_site1043],10.1 ± 0.085
2,AAAAAAGAAAAAAGGACACACATAAATATACTCACG [CACACA_site2904],9.16 ± 0.48
3,CACACGCACGAACACACACACACACGCATATAAATA [CACACA_site6302],10.2 ± 0.3
4,AGTATACTCAAACACACACACACAAAAAAAAAAAAA [CACACA_site4398],9.88 ± 0.58
5,AAAAAATTATTAATTTGTACATAAATAACCAAAAAA [XGTACX_site2488],8.49 ± 0.52
6,ATGTTATATTTTTTTATACACACTGGAATATATAAA [CACACA_site215],8.64 ± 0.34
7,AATACATACAGACACACACACACATATAAATAAATA [CACACA_site7642],10.1 ± 0.38
8,TATAAGAAATAAAACCTGATTATAAACCTGTAACCA [CACACA_negctrl_site1302],8.63 ± 0.37
9,GACGACTATATTAATTGTACTCAATTTAAGCATAAT [XGTACX_site2750],8.72 ± 0.35
10,AAAAAAAAAAAAAACACACACACACGCAAATACATA [CACACA_site6474],10.3 ± 0.27
11,GTAAATACACATATGTGTACATATATATATATATAT [XGTACX_site3696],9.67 ± 0.31
12,TATACATACATACATACACACACACCGATATATACA [CACACA_site8184],9.89 ± 0.11
13,CTATATAATATGAGCACACATAAGATTTGGTGTTAT [CACACA_site744],8.93 ± 0.34
14,TAATACTTAATGAACACATGCACATATACATAGTAT [TGCATGCA_site496],8.82 ± 0.47
15,ATATTTTCCCTTTATAGGAGCACAAAAATTAAATGT [CACACA_negctrl_site1114],8.46 ± 0.35
16,TTTTGGTATACGTAATTATATAATATGTTAATCAAT [CACACA_negctrl_site645],8.61 ± 0.36
17,TAAACAGACATATAAACACACATATAAACAGACATA [CACACA_site7214],9.31 ± 0.41
18,AAAAAAAAAAAACACACACACATATATATATATATA [CACACA_site732],10.4 ± 0.19
19,TAGATACATACACGCACACACATATATAAATAAATA [CACACA_site6157],9.68 ± 0.35
20,TATAGATACCTATACACACACACACGGACATATATA [CACACA_site7585],10 ± 0.25
21,TTTTGTTGATTTATATCTGTAGGGTTTAATATAACA [XGTACX_negctrl_site174],8.51 ± 0.33
22,ATTAAACCGTGGGAGCACACACACACACACACACAT [TGCATGCA_negctrl_site72],10.6 ± 0.4
23,AAGAGTTTGAAGTTTGCACACTACGTTAAAAATAAA [CACACA_site3939],8.72 ± 0.59
24,TATTATTATTTTTTATGTACTAACGACAAAAATATT [XGTACX_site252],8.48 ± 0.4

row,Sequence,gcPBM binding intensity (ln)
1,CTAGCAAATACATACACACACACACCCATACATATA [CACACA_site3496],9.95 ± 0.18
2,TATTTATTAAAACACACACACACACCGACAAAATAA [CACACA_site4293],9.97 ± 0.25
3,GTACATATATACATTACACACGGTTTGATTTAAAAA [CACACA_site3379],8.98 ± 0.41
4,AACACAATAAAAATTAAAAATGTTAAGTAAATATAA [GTGCAC_negctrl_site60],8.68 ± 0.52
5,ACATACACATATACATGTACATATATATATATATAT [XGTACX_site5082],9.68 ± 0.3
6,AACAAACACAGACACACACACACACTAATATGATTA [CACACA_site8770],10.2 ± 0.45
7,TCTTTTTCTTGACGAGTGCAAAAATTGTGTTTGAAA,8.48 ± 0.35
8,ATTTTGATGATGTATGCACACATTGAAAATGAGAAA [CACACA_site2916],8.97 ± 0.57
9,AGATCATAATATTATACACACATTATATATCTGTAA [CACACA_site4925],9.14 ± 0.26
10,ATATATATATATATATAATATATAATATATATATAT [CACACA_negctrl_site96],9.01 ± 0.11
11,ATAATTTTCCATATTTGTACATATTTTTTTCCCTTG [XGTACX_site8146],8.92 ± 0.59
12,TGATAATAAGCATACACACACACACCCAAAAAAAAA [CACACA_site721],10.2 ± 0.25
13,TACAAACAGACATATACACACAAAAAAAAAATAAAA [CACACA_site2562],9.16 ± 0.43
14,ACATATAAATATATTACACACACACTAAAAAAATAA [CACACA_site6209],9.69 ± 0.27
15,ATTTTAGAATAAATTTTTTACATTAAAAAACTATTT [CACACA_negctrl_site1414],8.21 ± 0.54
16,TATATATTCATATGTTGTACATAAATACAAATAAGA [XGTACX_site5602],8.69 ± 0.44
17,TTAATATGAAAACTCTGTACCCAACCTTCTTATGGA [XGTACX_site2126],8.62 ± 0.28
18,TAATATTTTTTGTGTACACATATATATATATATATA [CACACA_site5504],9.505 ± 0.064
19,AAAAGGAACAGACACACACACATATATAAATATGTA [CACACA_site7656],9.8 ± 0.42
20,TTCAAAATAAAAAATTCACACACATATATATATATA [CACACA_site8653],9.44 ± 0.17
21,AAAACAATATACTGTAGTACTGATGATATATATATA [XGTACX_site7798],9.01 ± 0.38
22,AATTAAATTATAAGCACACACATATATATATATATA [CACACA_site3351],9.81 ± 0.057
23,AAAAAAAAAAGAAACACACACATATATATATATAAT [CACACA_site5052],9.44 ± 0.35
24,TTTATTAAACTTGACACACACACACCCACATATATA [CACACA_site760],9.8 ± 0.28

row,Sequence,gcPBM binding intensity (ln)
1,ATATTATAGTTATGAACATGCAAACATTACGAAATA [TGCATGCA_site54],8.76 ± 0.5
2,TATATATACATATACACACACACACCCATATATATA [CACACA_site2246],10 ± 0.11
3,GATACATAGAAACACACACACATACATATATACATA [CACACA_site3438],9.92 ± 0.26
4,ATAAGATTATACAATTGTACGTTGTTCAAGATAAGG [XGTACX_site191],8.8 ± 0.42
5,ATAATATGAAAACACACACACACACCCAAAAAAAAA [CACACA_site2011],10.1 ± 0.15
6,TTTATTTTATCATTTGCACACGCACCCAGACATAAA [CACACA_site4347],9.19 ± 0.35
7,TTATAATATATATGTGGTACTTATTTATTTATTTAT [XGTACX_site7572],8.72 ± 0.49
8,TATACACCCGGACACACACACATATATATATATATA [CACACA_site5030],10.36 ± 0.028
9,TGAACTCACGAGCACACACACACATATATATATATA [CACACA_site8248],10.3 ± 0.25
10,TAAAATGTACAGGACGCACACACATATATATATATA [CACACA_site3673],9.92 ± 0.42
11,AAAAAACACGGACACACACACATATACATACATACA [CACACA_site5470],9.98 ± 0.41
12,AAAATGAACAAACACACACACATATATATATATATA [CACACA_site2403],10.27 ± 0.057
13,ATTAATAAATAAATGACACACACACCCACAAAAAAA [CACACA_site8839],9.9 ± 0.12
14,TAAGACATGATATATACACACCTTGTTTTAATTTTC [CACACA_site5282],8.86 ± 0.45
15,AATAATAGAAGCACCCACCCACCACCACCCACACAT [CACACA_negctrl_site1033],10.46 ± 0.028
16,CGTACATAATTTTAATCACACACAAACAAACACATA [CACACA_site7947],9.42 ± 0.34
17,TTTTTTTTTTTTTTTACACACTATAGGGAAAAAAAA [CACACA_site1916],8.21 ± 0.37
18,TAAAATAAAACAAACACACACACACGGACACAAAAA [CACACA_site7754],10.4 ± 0.34
19,TAGACTCCCAGACACACACACACACCCATATAATAT [CACACA_site593],10.2 ± 0.35
20,TACAAATATGGACACACACACATATTTATATTTATA [CACACA_site6420],9.73 ± 0.4
21,CACCCATACAGACATACACACACATATATATTAATA [CACACA_site8077],9.67 ± 0.27
